Measurements reported in PubChem BioAssay (EPA / NIEHS).
Inconclusive results are not listed. Activity calls are given as the source filed them. Rule for the calls: active = hit-call score of the fitted dose curve at least 0.9, where 1 is the maximum; inconclusive = response in the unintended direction; inactive = score below 0.9.

Tests used:
[1] = target: Retinoic acid receptor RXR-alpha (Homo sapiens) (UniProt P19793); test: OT_NURR1_NURR1RXRa_0480: Odyssey Thera (OT) 8-hour HEK293T Protein Complementation Assay for Nurr1/retinoid X receptor (RXR) (AID 2283385)
Procedure, shortened: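 Gain in fluorescent complementation signal over DMSO, measured 8 hours after chemical dosing of human kidney HEK293T cells, indicated enhanced Nurr1–RXRα association.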

[2] = target: Retinoic acid receptor RXR-alpha (Homo sapiens) (UniProt P19793); test: OT_NURR1_NURR1RXRa_1440: Odyssey Thera (OT) 24-hour HEK293T Protein Complementation Assay for Nurr1/retinoid X receptor (RXR) (AID 2283386)
Procedure, shortened: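 Cell-based binding reporter: HEK293T cells, 24 h exposure, fluorescence-detected fragment complementation, DMSO as baseline.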

[3] = target: Peroxisome proliferator-activated receptor gamma (Homo sapiens) (UniProt P37231); test: OT_PPARg_PPARgSRC1_0480: Odyssey Thera (OT) 8-hour Protein-Complementation Assay for Peroxisome Proliferator-activated Receptor Gamma / SRC-1 Co-activator (AID 2283387)
Procedure, shortened: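 Split-YFP (IFP1/IFP2) PPARg/SRC-1 reporter, HEK293T, 37 °C, 5% CO2; 8 h compound; formaldehyde fix + Draq5; high-content imaging, N/C ratio, ≥350 cells/image, positive direction vs DMSO.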

[4] = target: Peroxisome proliferator-activated receptor gamma (Homo sapiens) (UniProt P37231); test: OT_PPARg_PPARgSRC1_1440: Odyssey Thera (OT) 24-hour Protein-Complementation Assay for Peroxisome Proliferator-activated Receptor Gamma/ SRC-1 Co-activator (AID 2283388)
Procedure, shortened: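 HEK293T transiently transfected with PPARg/SRC-1 split-Venus YFP fusions 48 h before dosing, then treated 24 h at 37C. Fixed cells imaged; nuclear/cytoplasmic 488 nm fluorescence ratio, gain of signal versus DMSO.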

Sequence of Retinoic acid receptor RXR-alpha (Homo sapiens) (P19793 whole entry, looked up, the tested form may be a part): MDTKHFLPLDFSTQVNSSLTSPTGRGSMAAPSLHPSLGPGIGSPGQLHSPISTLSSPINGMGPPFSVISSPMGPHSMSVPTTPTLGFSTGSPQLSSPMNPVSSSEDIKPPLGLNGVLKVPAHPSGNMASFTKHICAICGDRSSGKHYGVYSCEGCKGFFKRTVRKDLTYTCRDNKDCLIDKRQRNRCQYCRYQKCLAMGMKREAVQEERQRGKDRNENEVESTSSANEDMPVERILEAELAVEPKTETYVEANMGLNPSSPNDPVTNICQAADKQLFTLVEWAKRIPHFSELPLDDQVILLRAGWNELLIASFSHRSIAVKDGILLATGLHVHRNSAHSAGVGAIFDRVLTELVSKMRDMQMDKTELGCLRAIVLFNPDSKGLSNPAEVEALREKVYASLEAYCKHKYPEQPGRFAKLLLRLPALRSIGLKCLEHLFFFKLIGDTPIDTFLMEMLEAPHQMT
Sequence of Peroxisome proliferator-activated receptor gamma (Homo sapiens) (P37231 whole entry, looked up, the tested form may be a part): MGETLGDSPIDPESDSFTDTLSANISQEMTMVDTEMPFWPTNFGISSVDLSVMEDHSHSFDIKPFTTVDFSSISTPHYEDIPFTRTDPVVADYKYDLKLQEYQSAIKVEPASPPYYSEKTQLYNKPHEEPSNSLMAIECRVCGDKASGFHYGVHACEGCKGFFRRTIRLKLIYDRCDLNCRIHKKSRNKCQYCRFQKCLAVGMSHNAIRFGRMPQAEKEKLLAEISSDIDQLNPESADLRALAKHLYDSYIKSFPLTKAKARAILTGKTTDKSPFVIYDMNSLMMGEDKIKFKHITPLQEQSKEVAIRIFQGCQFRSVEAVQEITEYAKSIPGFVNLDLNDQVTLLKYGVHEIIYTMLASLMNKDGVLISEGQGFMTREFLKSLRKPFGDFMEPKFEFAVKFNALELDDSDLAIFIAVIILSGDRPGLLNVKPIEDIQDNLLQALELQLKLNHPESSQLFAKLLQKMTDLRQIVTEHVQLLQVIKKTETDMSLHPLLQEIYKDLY

COc1cc(OC)nc(NC(=O)NS(=O)(=O)c2ncccc2C(=O)N(C)C)n1
outcome [1]: inactive | outcome [2]: inactive | outcome [3]: inactive | outcome [4]: inactive

CC(=O)c1cc(C(C)(C)C)cc2c1CCC2(C)C
AC50 [1]: 74.2 µM (active) | AC50 [2]: 86.9 µM (active) | outcome [3]: inactive | outcome [4]: inactive

C=CC#N
outcome [1]: inactive | outcome [3]: inactive | outcome [4]: inactive

O=C1C(Cl)=C(Cl)C(=O)c2ccccc21
AC50 [1]: 11.4 µM (active) | AC50 [3]: 11.8 µM (active)

CC(C)(c1ccc(OCC2CO2)cc1)c1ccc(OCC2CO2)cc1 (stereo not drawn)
outcome [1]: inactive | outcome [3]: inactive | outcome [4]: inactive

O=[N+]([O-])c1ccc(O)c([N+](=O)[O-])c1
outcome [1]: inactive | outcome [3]: inactive | outcome [4]: inactive

Clc1ccc(COC(Cn2ccnc2)c2ccc(Cl)cc2Cl)cc1 (stereo not drawn)
AC50 [1]: 11.2 µM (active) | AC50 [2]: 11.6 µM (active) | outcome [3]: inactive | outcome [4]: inactive

COP(=S)(OC)Oc1ccc(Sc2ccc(OP(=S)(OC)OC)cc2)cc1
outcome [1]: inactive | outcome [3]: inactive | outcome [4]: inactive

CNC(=O)O/N=C/C(C)(C)S(C)=O (stereo not drawn)
outcome [1]: inactive | outcome [2]: inactive | outcome [3]: inactive | outcome [4]: inactive

Clc1nc(Cl)nc(Cl)n1
outcome [1]: inactive | outcome [2]: inactive

Cc1ccccc1N
outcome [1]: inactive | outcome [2]: inactive

ClCC(Cl)CCl
outcome [1]: inactive | outcome [2]: inactive

OCC(O)CCl (stereo not drawn)
outcome [1]: inactive | outcome [2]: inactive | outcome [3]: inactive

OCc1ccco1
outcome [1]: inactive | outcome [3]: inactive

COc1ccc(C=O)cc1OC
outcome [1]: inactive | outcome [2]: inactive | outcome [3]: inactive

Cl/C=C/Cl
outcome [1]: inactive | outcome [2]: inactive

CCOC(=O)Nc1cccc(OC(=O)Nc2ccccc2)c1
outcome [1]: inactive | outcome [2]: inactive | outcome [3]: inactive | outcome [4]: inactive

BrCCBr
outcome [1]: inactive | outcome [2]: inactive | outcome [3]: inactive
